# Where “and” joins values, the source holds several entries; their conditions need not be identical. Identical values can stand only once. ± gives the standard deviation of the averaged measurements. Over roughly 1,600 compounds, “mitochondrial oxygen consumption rate normalised to cell number, Z score over the library” has its median near 0.065; the lowest 2% begin near -2.2. The sample as a whole holds a higher share of the lowest values than the screen did.
# System: FaDu
# Experiment: mitochondrial oxygen consumption rate normalised to cell number, Z score over the library; higher = higher oxygen consumption (negative = OCR reduction)
# Settings: treatment time 24 h; assay medium: 5 mM galactose, 5 mM pyruvate, 4 mM glutamine; 10 µM
# Method: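 Primary screen: FaDu cells were incubated 24 h with Pharmakon 1600 / TDI oncology set compounds at 2 or 10 uM. Mitochondrial-specific OCR (basal minus 2 uM antimycin A) was measured on a Seahorse XF96 in assay medium with 5 mM galactose, 5 mM pyruvate and 4 mM glutamine, then corrected for Hoechst cell number and expressed as a Z score […]. Compounds that cut cell number by >66% were excluded. Two repeats.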
row,Compound,mitochondrial oxygen consumption rate normalised
1,O=C(O)c1cc(O)c2c(c1)[C@H]([C@H]1c3cc(C(=O)O)cc(O)c3C(=O)c3c(O[C@@H]4O[C@H](CO)[C@@H](O)[C@H](O)[C@H]4O)cccc31)c1cccc(O[C@@H]3O[C@H](CO)[C@@H](O)[C@H](O)[C@H]3O)c1C2=O,0.905 ± 0.018
2,CCCCC(=O)OCC(=O)[C@]1(O)Cc2c(O)c3c(c(O)c2[C@@H](O[C@H]2C[C@H](NC(=O)C(F)(F)F)[C@H](O)[C@H](C)O2)C1)C(=O)c1c(OC)cccc1C3=O [valrubicin],-0.0886 ± 0.77
3,COc1cccc2c1C(=O)c1c(O)c3c(c(O)c1C2=O)C[C@@](O)(C(=O)CO)C[C@@H]3O[C@H]1C[C@H](N)[C@@H](O)[C@H](C)O1,-2.82 ± 0.22
4,Cn1nnnc1SCC1=C(C(=O)O)N2C(=O)[C@@H](NC(=O)[C@H](OC=O)c3ccccc3)[C@H]2SC1,0.0513 ± 0.34
5,CC(C)NCC(O)COc1cccc2ccccc12 (racemic),-0.291 ± 0.42
6,CC[n+]1c(-c2ccccc2)c2cc(N)ccc2c2ccc(N)cc21,-2.32 ± 0.27
7,COc1cc(NS(C)(=O)=O)ccc1Nc1c2ccccc2nc2ccccc12,-2.77 ± 0.43
8,CS(=O)(=O)Nc1ccc([N+](=O)[O-])cc1Oc1ccccc1,0.196 ± 0.72
9,CC(=O)Oc1c(C)c(C)c2c(c1C)CCC(C)(CCCC(C)CCCC(C)CCCC(C)C)O2 (stereo not drawn) [alpha-TOCHOPHERYL ACETATE],-0.281 ± 0.21
10,O=C1c2ccccc2C(=O)C1c1ccc(Cl)cc1,0.0788 ± 0.46
11,CC(O)C(=O)[O-].[Na+] (stereo not given),1.11 ± 0.92
12,CC(=O)Nc1ccc(S(=O)(=O)Nc2ccc([N+](=O)[O-])cc2)cc1,1.45 ± 0.4
13,NCCCS(=O)(=O)O,-0.855 ± 0.32
14,C#CCC(Cc1cnc2nc(N)nc(N)c2n1)c1ccc(C(=O)N[C@@H](CCC(=O)O)C(=O)O)cc1 (stereo not given in full) [Pralatrexate],0.0598 ± 0.75
15,Nc1ccc(S(=O)(=O)O)cc1.Nc1ccc(S(=O)(=O)O)cc1.[Zn],1.04 ± 0.43
16,C[C@@H]1O[C@@H](OC[C@H]2O[C@@H](Oc3c(-c4ccc(OCCO)c(OCCO)c4)oc4cc(OCCO)cc(O)c4c3=O)[C@H](O)[C@@H](O)[C@@H]2O)[C@H](O)[C@H](O)[C@H]1O,-0.575 ± 0.55
17,CC(C)CCC[C@@H](C)[C@H]1CC[C@H]2[C@@H]3CC=C4C[C@@H](O)CC[C@]4(C)[C@H]3CC[C@]12C,-0.87 ± 0.089
18,O=C(c1cccnc1)N1CCOCC1,-0.217 ± 0.94
19,COc1cc(NS(=O)(=O)c2ccc(N)cc2)ncn1,0.47 ± 0.61
20,NCC(O)CC(=O)O (stereo not given),-0.332 ± 0.83

row,Compound,mitochondrial oxygen consumption rate normalised
1,CN1C(=O)CC(C)(c2ccccc2)C1=O (stereo not given),-0.314 ± 0.74
2,CCCCCCCCCc1ccc(OCCOCCOCCOCCOCCOCCOCCOCCOCCO)cc1,-3.66 ± 0.45
3,CCCCOc1ccc(CC(=O)NO)cc1,-0.625 ± 0.84
4,CCCCOc1ccc(OCCCN2CCOCC2)cc1,-0.434 ± 0.23
5,CC(=O)Oc1ccccc1C(=O)O,0.27 ± 0.45
6,CC(=O)Nc1ncc([N+](=O)[O-])s1,0.857 ± 0.27
7,CC(=O)Oc1ccccc1C(=O)Nc1ncc([N+](=O)[O-])s1,-2.45 ± 0.1
8,CN(C)[C@@H]1C(O)=C(C(N)=O)C(=O)[C@@]2(O)C(O)=C3C(=O)c4c(O)cccc4[C@@](C)(O)[C@H]3[C@H](O)[C@@H]12,0.305 ± 0.067
9,Cn1c(=O)c2[nH]c(Br)nc2n(C)c1=O,0.142 ± 0.29
10,O=C(CCBr)N1CCN(C(=O)CCBr)CC1,1.32 ± 1.1
11,O=C(CCBr)N1CCN(C(=O)CCBr)CC1 [Pipobroman],-0.527 ± 1.4
12,CCC1(C)OC(=O)N(C)C1=O (stereo not given),0.0479 ± 0.05
13,CN1C(C(=O)Nc2ccccn2)=C(O)c2sc(Cl)cc2S1(=O)=O,-0.183 ± 0.66
14,O=[N+]([O-])c1ccc(O)c2ncccc12,-2.21 ± 0.14
15,Oc1ccc(Cl)c2cccnc12,0.469 ± 0.61
16,Oc1c(I)cc(I)c2cccnc12,0.968 ± 0.98
17,CCCCCCCC/C=C\CCCCCCCC(=O)O.NCCO,-0.00915 ± 0.76
18,CC[C@H]1OC(=O)[C@H](C)[C@@H](O[C@H]2C[C@@](C)(OC)[C@@H](O)[C@H](C)O2)[C@H](C)[C@@H](O[C@@H]2O[C@H](C)C[C@H](N(C)C)[C@H]2O)[C@](C)(O)C[C@@H](C)[C@@H]2N[C@@H](COCCOC)O[C@H]([C@H]2C)[C@]1(C)O,-0.149 ± 0.29
19,CCc1c2c(nc3ccc(OC(=O)N4CCC(N5CCCCC5)CC4)cc13)-c1cc3c(c(=O)n1C2)COC(=O)[C@]3(O)CC,-1.11 and -2.18
20,CC[C@@]1(O)C(=O)OCc2c1cc1n(c2=O)Cc2cc3c(CN(C)C)c(O)ccc3nc2-1,-4.46 ± 0.19

# Source: the supplement of paper PMC4962491
